Results on 27 molecules are retold here after PubChem BioAssay (NCATS).

Experiment [1] can be described thus: qHTS for Inhibitors of Cell Surface uPA Generation: Validation Assay (AID 493164).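 Note: RAW 264.7 macrophage cells exposed to compound for 18 h.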 In a few lines:
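ATP-Lite luminescence read-out: ATP remains high when uPA activity-dependent LF translocation into the cytoplasm is blocked. RAW 264.7 cells, 18 h compound exposure at 37 C; 7-point titration, 2.45 nM to 38.3 uM final.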

Experiment [2] deals with Peptidyl-prolyl cis-trans isomerase NIMA-interacting 1 (Homo sapiens) (UniProt Q13526). The experiment is described as follows: qHTS Validation Assay to Find Inhibitors of Pin1 (AID 504536; active = well fitted inhibition curve with a large enough effect in the polarisation, with a control signal flat, not every such curve was filed as active; the % refers to the polarisation; note: potency is the fitted concentration of half-maximal effect). In outline: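 Fluorescence polarization competition: compounds (titration) displace HiFluor-488-labeled Pin1-1b peptide from Pin1 (0.3 uM final) in pH 7.5 HEPES buffer with DTT, 10 min at room temperature; %Activity normalized to no-enzyme wells, curves fitted.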
Chain of Peptidyl-prolyl cis-trans isomerase NIMA-interacting 1 (Homo sapiens) (Q13526 whole entry, looked up): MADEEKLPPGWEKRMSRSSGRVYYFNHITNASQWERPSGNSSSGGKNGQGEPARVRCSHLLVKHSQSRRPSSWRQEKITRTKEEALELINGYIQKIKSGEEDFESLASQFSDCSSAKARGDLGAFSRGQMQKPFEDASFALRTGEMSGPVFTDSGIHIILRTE
Background: In qHTS, concentration-response curves come from the screen itself.

Experiment [3] concerns the target Phosphoglycerate kinase, glycosomal (Trypanosoma brucei brucei) (UniProt P07378). Kind of experiment: qHTS Validation Assay to Find Inhibitors of Phosphoglycerate Kinase (AID 504547). In outline: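 Compounds are pinned into the substrate/PGK mixture, and GAPDH (100nM final) is added to start the reaction by producing 1,3-BPG. After 60 minutes at room temperature, Kinase-Glo Plus is added and luminescence is measured 10 minutes later.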

Experiment [4] deals with phosphoglycerate mutase (Leishmania major) (UniProt Q4Q090). Kind of experiment: qHTS Validation Assay to Find Inhibitors of Phosphoglycerate Mutase (AID 504548). Note: series mostly up to about 58 µM. The following applies: Potency: inhibition qHTS. In outline: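 Lm PGAM 1.25nM final; 100 mM TEA pH 7.6, 5 mM MgCl2, 0.01% Tween-20; 45 min RT; Kinase-GloPlus, 10 min; end-point luminescence. Enzyme-free wells as negative controls.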
Chain of phosphoglycerate mutase (Leishmania major) (Q4Q090 1-553): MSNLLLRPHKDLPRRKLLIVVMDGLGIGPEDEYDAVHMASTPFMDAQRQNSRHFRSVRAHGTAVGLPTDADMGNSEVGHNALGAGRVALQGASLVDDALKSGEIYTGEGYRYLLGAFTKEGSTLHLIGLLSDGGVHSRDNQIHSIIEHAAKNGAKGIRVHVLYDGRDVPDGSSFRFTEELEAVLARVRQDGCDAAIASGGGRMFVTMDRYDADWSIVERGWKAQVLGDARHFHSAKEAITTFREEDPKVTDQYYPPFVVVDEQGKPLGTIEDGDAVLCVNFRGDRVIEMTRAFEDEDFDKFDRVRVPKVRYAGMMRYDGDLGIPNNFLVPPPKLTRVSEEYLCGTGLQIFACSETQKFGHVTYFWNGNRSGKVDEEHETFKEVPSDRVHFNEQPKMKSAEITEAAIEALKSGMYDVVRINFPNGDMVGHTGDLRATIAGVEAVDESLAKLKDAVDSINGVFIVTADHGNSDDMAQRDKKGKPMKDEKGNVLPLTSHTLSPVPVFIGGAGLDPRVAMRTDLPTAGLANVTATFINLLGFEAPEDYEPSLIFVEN

The target of experiment [5] is Ubiquitin carboxyl-terminal hydrolase 1 (Homo sapiens) (UniProt O94782). The experiment is described as follows: Inhibitors of USP1/UAF1: Pilot qHTS (AID 504865). Note: nearly all actives have a fitted effect of over 35% in size. Note: potency is the fitted concentration of half-maximal effect. In a few lines: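 Kinetic fluorescence assay: 1nM USP1/UAF1, 15 min compound preincubation, then 150nM Ub-Rho; 480/540 nm.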
Chain of Ubiquitin carboxyl-terminal hydrolase 1 (Homo sapiens) (O94782 whole entry, looked up): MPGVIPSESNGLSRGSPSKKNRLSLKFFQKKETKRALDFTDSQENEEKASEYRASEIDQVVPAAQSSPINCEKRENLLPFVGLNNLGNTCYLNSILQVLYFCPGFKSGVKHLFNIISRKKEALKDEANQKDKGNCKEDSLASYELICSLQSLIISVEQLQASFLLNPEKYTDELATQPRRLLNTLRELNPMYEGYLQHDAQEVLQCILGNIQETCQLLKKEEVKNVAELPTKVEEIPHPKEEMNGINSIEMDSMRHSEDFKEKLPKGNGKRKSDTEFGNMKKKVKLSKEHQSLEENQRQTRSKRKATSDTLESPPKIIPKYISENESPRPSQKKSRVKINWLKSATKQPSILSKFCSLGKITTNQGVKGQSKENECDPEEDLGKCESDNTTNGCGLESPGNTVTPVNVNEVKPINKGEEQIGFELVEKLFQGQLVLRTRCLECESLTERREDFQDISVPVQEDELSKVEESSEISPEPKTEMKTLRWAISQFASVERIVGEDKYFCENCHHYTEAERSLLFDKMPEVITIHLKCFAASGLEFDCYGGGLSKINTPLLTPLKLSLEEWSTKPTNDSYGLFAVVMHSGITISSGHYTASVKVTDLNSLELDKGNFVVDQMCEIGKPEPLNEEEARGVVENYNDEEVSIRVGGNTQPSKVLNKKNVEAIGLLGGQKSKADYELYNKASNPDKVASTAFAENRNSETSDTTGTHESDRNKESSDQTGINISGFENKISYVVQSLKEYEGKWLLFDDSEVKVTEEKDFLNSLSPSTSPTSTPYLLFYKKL
The nature of experiment [6]: qHTS for Inhibitors of ATXN expression: Validation of Cytotoxic Assay (AID 588349). In a few lines: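 Cytotoxicity counter-screen: ATP-based luminescent viability (CellTiter Glo) after 72 hr exposure of HEK293 cells to a compound titration at 37 degrees C.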
Experiment [7] can be described thus: qHTS for Inhibitors of ATXN expression: Validation (AID 588378). Note: nearly all actives have a fitted effect of over 75% in size. Note: potency is the fitted concentration of half-maximal effect. In a few lines: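 Validation of ATXN2 expression inhibitors uses a cell-based luciferase fusion reporter in HEK293 cells, with 24 h compound exposure and paired viability (fluorescence) and reporter (luminescence) end-point reads.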
For experiment [8], the target named is Galactokinase (Homo sapiens) (UniProt P51570). Kind of experiment: qHTS Validation Assay for Inhibitors of Human Galactokinase (GALK) (AID 493189). In outline:
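Compounds were pin-transferred into ATP buffer, then GALK-galactose mix was added (final 5 nM enzyme, 100 uM galactose, 35 uM ATP). After 1 h at room temperature, remaining ATP was measured luminescently.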

The target of experiment [9] is DNA dC->dU-editing enzyme APOBEC-3G (Homo sapiens) (UniProt Q9HC16). Kind of experiment: qHTS for inhibitors of Vif-A3G interactions: Validation (AID 588379). In outline:
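Yellow fluorescence (Ex 488, Em 500-530) of Vif-coexpressing HeLa A3G-eYFP cells, scanned by Acumen cytometer, reports blocked A3G degradation. Cells plated at 700/well overnight at 37 deg C before compound addition, then a further overnight compound incubation at 37 deg C.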

Experiment [10] is described as follows: Validation screen for small molecules that induce DNA re-replication in SW480 colon adenocarcinoma cells (AID 504364). In a few lines: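 Image-based DNA content read-out: Hoechst stain 40 min, total nuclear fluorescence intensity (ex 405 nm, em 500-530 nm) after 48 h compound exposure of 250 SW480 cells/well at 37 C, 5% CO2, versus DMSO vehicle.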

Records with an inconclusive call do not appear. Active and inactive are the calls of the source. Unless noted, calls come from the whole dose curve; as a rule, active = well fitted curve in the direction sought with a large enough effect; inconclusive = small, poorly fitted or top-dose-only effect, or another doubt; inactive = no such curve, though single readings can be large; an effect the other way counts as inactive or inconclusive.

Chain of Phosphoglycerate kinase, glycosomal (Trypanosoma brucei brucei) (P07378 whole entry, looked up): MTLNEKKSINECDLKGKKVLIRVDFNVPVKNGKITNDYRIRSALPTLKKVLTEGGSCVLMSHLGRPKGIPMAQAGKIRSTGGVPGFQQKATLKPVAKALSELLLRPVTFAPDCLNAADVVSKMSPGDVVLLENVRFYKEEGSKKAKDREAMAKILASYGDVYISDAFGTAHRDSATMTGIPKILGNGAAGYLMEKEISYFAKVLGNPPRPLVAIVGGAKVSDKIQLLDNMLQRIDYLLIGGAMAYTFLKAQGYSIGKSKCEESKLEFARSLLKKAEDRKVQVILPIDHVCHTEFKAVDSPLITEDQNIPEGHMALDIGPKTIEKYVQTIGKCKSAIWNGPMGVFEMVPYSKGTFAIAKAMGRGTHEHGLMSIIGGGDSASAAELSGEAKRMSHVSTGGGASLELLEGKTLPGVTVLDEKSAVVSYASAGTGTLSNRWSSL
Chain of Galactokinase (Homo sapiens) (P51570 whole entry, looked up): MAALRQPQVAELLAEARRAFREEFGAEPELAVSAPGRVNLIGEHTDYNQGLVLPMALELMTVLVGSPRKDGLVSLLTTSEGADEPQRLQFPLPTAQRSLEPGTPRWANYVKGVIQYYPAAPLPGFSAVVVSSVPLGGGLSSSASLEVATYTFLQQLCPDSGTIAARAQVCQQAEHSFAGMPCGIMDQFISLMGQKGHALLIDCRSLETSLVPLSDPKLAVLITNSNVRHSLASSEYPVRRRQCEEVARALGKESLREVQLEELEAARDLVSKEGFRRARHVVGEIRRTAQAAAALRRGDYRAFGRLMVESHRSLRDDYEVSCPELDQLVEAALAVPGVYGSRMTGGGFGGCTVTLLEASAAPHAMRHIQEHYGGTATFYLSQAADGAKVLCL
Chain of DNA dC->dU-editing enzyme APOBEC-3G (Homo sapiens) (Q9HC16 whole entry, looked up): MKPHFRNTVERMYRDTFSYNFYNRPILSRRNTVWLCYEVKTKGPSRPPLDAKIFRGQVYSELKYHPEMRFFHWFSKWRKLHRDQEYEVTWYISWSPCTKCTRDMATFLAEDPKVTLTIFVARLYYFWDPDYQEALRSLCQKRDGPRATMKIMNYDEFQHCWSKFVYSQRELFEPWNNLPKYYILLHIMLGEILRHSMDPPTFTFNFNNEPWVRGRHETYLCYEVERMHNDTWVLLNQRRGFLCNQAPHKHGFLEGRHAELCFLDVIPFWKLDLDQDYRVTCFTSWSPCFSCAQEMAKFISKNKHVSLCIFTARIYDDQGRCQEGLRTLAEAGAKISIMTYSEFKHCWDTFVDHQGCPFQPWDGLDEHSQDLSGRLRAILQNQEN

`CC(=O)O[C@H]1Cc2ccccc2N(C(N)=O)c2ccccc21`: the outcome in experiment [1] was inactive. Further, the Potency entry in [2], in experiment [3], in experiment [4], in [5], in experiment [6] and in [7] was “inactive” in each case.
As to `COc1cc(/C=C(\C#N)C(=O)Nc2nnc(C(F)(F)F)s2)ccc1OCc1ccc(C(F)(F)F)cc1C(F)(F)F`, in experiment [1], the molecule was classed as inactive. The figures for the Potency in experiment [2] and in [5] were 23.9 µM (active) and 50.1 µM (active), respectively. In addition, the Potency entry in [4] and in experiment [6] was “inactive” throughout.
On to `O=c1onc2cnc3ccccc3n12`, for which the call in experiment [1] was inactive. Also, the Potency entry in experiment [2], in experiment [3], in experiment [4], in [5], in experiment [6] and in experiment [7] was “inactive” in each case.
Consider `COc1ccc(CCn2nnnc2C2(c3ccc(C)cc3)CC2)cc1`, for which the outcome in experiment [1] was inactive. Also, the Potency result in [2], in experiment [3], in [4], in experiment [6] and in [7] was “inactive” each time.
Regarding `N[C@H](C(=O)O)[C@H](Cc1ccccc1)C(=O)O`, the call in experiment [1] was inactive. In addition, the Potency result in experiment [2], in [3], in experiment [4], in experiment [5], in experiment [6] and in [7] was “inactive” in each case.
On to `CC(C)[C@@H]1CC[C@@H](C)C[C@@H]1P(=O)(c1ccccc1)c1ccccc1`, for which the molecule was classed as inactive in experiment [1]. For the same molecule, the Potency entry in [2], in [3], in experiment [4], in [5], in experiment [6] and in [7] was “inactive” each time.
As for `CC[C@H](NC(=O)c1c(C)c(-c2ccccc2)nc2ccccc12)c1ccccc1`, the Potency entry in [8], in [3], in [4], in experiment [5], in experiment [6] and in experiment [9] was “inactive” each time.
For the molecule `Brc1c(Br)c(Br)c2[nH]cnc2c1Br`, the molecule was classed as inactive in [1]. In addition, the Potency entry in [2], in [5] and in experiment [6] was “inactive” throughout.
As for `CN1CCc2cc(Cl)c(O)cc2[C@@H](c2ccccc2)C1`, in [1], the call was inactive. In addition, the Potency result in [2], in experiment [3], in experiment [4], in experiment [5], in experiment [7] and in experiment [9] was “inactive” each time.
As for `CN1CC(O)C(O)C(O)C1CO` (stereo unspecified), the outcome in experiment [1] was inactive. The Potency entry in [2], in experiment [4], in [5], in [6] and in [7] was “inactive” throughout.
For the molecule `NC[C@@H]1O[C@H](c2ccccc2)Cc2c1ccc(O)c2O`, the molecule was called inactive in experiment [1]. Besides, the Potency result in experiment [2], in experiment [3], in experiment [4], in experiment [5], in experiment [6] and in experiment [7] was “inactive” in each case. Further, the Potency result in experiment [9] was “inactive”.
For `CN1Cc2sccc2C(c2ccc(O)c(O)c2)C1` (stereo unspecified), the molecule was called inactive in experiment [1]. The Potency result in experiment [2], in experiment [3], in [4], in [5] and in experiment [7] was “inactive” each time.
Regarding `C[C@H]1CC2C3CCC4=CC(=O)C=C[C@]4(C)[C@@]3(Cl)[C@@H](O)C[C@]2(C)[C@@]1(O)C(=O)CO` (stereo partly specified), the molecule was classed as inactive in experiment [1]. Further, the Potency entry in [2], in experiment [3], in [4], in [5], in experiment [6] and in experiment [7] was “inactive” in each case.
For the molecule `CCCn1c(=O)c(C)cn2nc(N)nc12`, the outcome in [1] was inactive. Besides, the Potency entry in experiment [2], in experiment [3], in experiment [4], in experiment [5], in [6] and in experiment [7] was “inactive” each time. The Potency result in experiment [9] was “inactive”.
Take `CC(C)NC[C@H](O)COc1cccc2ccccc12`: the Potency entry in [2], in experiment [5], in [6] and in [9] was “inactive” in each case.
As for `N#Cc1cc([N+](=O)[O-])c2sc(C(N)=O)[n+]([O-])c2c1`, the molecule was called inactive in experiment [1]. Besides, the Potency entry in [2], in experiment [3], in [4], in experiment [6] and in experiment [7] was “inactive” each time.
As to `O=c1[nH]c(=S)[nH]c(-c2ccccc2)c1Cc1c(O)ccc2ccccc12`, the Potency entry in experiment [2], in experiment [3], in experiment [4], in experiment [6] and in experiment [7] was “inactive” throughout.
In the case of `O=c1cc(-c2ccccc2F)[nH]c2cc3c(cc12)OCO3`, the molecule was called inactive in experiment [1]. For the same molecule, the Potency entry in [2], in [4], in experiment [5] and in [7] was “inactive” in each case.
`O=C1Cc2c([nH]c3ccc(Br)cc23)-c2ccccc2N1`: the molecule was classed as inactive in experiment [1]. Further, the Potency result in experiment [3], in experiment [4] and in experiment [5] was “inactive” each time.
`CN(C)CCCc1cc(C(=O)Nc2ccc(-c3ccncc3)cc2)ccc1O`: in experiment [1], the molecule was classed as inactive. Besides, the Potency entry in [2], in [4], in experiment [5], in experiment [6], in experiment [7] and in [9] was “inactive” in each case.
Regarding `C=CCNc1ncnc2ccc(Br)cc12`, the molecule was classed as inactive in experiment [1]. In addition, the Potency result in experiment [2], in [3], in experiment [4], in experiment [5] and in experiment [7] was “inactive” throughout.
As for `CCc1ccc2c(-c3cccc(Cl)c3)nc(=O)n(CC)c2n1`, in experiment [1], the molecule was called inactive. Further, the Potency result in experiment [2], in experiment [3], in experiment [4], in experiment [5], in [6] and in [7] was “inactive” throughout. Also, the Potency result in experiment [9] was “inactive”.
For the molecule `CCCCCCCCCCCCCCC[C@H](O)[C@H](N)CO`, the Potency entry in [8], in [10], in [2], in experiment [3], in experiment [4] and in experiment [7] was “inactive” throughout. Besides, the Potency in experiment [5] is 79.4 µM (active).
Regarding `COc1ccc(NC(=O)c2ccc(-c3ccc(-c4noc(C)n4)cc3C)cc2)cc1N1CCN(C)CC1`, the Potency result in [8], in [10], in experiment [2], in experiment [3], in experiment [4] and in [5] was “inactive” each time. Also, in experiment [7], the Potency was 22.4 µM (active).
In the case of `C=C1C[C@@]23CC[C@H]4[C@@](C)(CCC[C@@]4(C)C(=O)O)[C@@H]2CC[C@]1(O)C3`, the molecule was classed as inactive in experiment [1]. Besides, the Potency entry in experiment [2], in [3], in [4], in experiment [5], in experiment [6] and in [7] was “inactive” throughout.
For the molecule `O=C(O)CCC/C=C\C[C@@H]1[C@@H](/C=C/[C@H](O)C2Cc3ccccc3C2)[C@@H](F)C[C@@H]1O`, the call in experiment [1] was inactive. For the same molecule, the Potency result in [2], in experiment [3], in experiment [4], in experiment [5], in experiment [6] and in [7] was “inactive” each time.
For the molecule `c1ccc2c(c1)CCC[C@H]2Nc1nc2ccccc2[nH]1`, in experiment [1], the molecule was called inactive. The Potency result in [2], in experiment [3], in [4], in [5], in [6] and in experiment [7] was “inactive” throughout.
